Dicer inh: inhibitors of human Dicer processing of pre-microRNA. cat-ELCCA pre-miR-21 Dicer processing, chemiluminescence; stronger effect = higher value. z-score at 25 µM. 47,000 tested, 6% active. AID 1347074; in the data active = z-score above about 3, passing the limit was not always enough;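 also: plate controls were vehicle for no effect and no enzyme for full effect; higher signal means more uncleaved substrate so more Dicer inhibition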
Target sequence (Q9UPY3 whole entry, looked up): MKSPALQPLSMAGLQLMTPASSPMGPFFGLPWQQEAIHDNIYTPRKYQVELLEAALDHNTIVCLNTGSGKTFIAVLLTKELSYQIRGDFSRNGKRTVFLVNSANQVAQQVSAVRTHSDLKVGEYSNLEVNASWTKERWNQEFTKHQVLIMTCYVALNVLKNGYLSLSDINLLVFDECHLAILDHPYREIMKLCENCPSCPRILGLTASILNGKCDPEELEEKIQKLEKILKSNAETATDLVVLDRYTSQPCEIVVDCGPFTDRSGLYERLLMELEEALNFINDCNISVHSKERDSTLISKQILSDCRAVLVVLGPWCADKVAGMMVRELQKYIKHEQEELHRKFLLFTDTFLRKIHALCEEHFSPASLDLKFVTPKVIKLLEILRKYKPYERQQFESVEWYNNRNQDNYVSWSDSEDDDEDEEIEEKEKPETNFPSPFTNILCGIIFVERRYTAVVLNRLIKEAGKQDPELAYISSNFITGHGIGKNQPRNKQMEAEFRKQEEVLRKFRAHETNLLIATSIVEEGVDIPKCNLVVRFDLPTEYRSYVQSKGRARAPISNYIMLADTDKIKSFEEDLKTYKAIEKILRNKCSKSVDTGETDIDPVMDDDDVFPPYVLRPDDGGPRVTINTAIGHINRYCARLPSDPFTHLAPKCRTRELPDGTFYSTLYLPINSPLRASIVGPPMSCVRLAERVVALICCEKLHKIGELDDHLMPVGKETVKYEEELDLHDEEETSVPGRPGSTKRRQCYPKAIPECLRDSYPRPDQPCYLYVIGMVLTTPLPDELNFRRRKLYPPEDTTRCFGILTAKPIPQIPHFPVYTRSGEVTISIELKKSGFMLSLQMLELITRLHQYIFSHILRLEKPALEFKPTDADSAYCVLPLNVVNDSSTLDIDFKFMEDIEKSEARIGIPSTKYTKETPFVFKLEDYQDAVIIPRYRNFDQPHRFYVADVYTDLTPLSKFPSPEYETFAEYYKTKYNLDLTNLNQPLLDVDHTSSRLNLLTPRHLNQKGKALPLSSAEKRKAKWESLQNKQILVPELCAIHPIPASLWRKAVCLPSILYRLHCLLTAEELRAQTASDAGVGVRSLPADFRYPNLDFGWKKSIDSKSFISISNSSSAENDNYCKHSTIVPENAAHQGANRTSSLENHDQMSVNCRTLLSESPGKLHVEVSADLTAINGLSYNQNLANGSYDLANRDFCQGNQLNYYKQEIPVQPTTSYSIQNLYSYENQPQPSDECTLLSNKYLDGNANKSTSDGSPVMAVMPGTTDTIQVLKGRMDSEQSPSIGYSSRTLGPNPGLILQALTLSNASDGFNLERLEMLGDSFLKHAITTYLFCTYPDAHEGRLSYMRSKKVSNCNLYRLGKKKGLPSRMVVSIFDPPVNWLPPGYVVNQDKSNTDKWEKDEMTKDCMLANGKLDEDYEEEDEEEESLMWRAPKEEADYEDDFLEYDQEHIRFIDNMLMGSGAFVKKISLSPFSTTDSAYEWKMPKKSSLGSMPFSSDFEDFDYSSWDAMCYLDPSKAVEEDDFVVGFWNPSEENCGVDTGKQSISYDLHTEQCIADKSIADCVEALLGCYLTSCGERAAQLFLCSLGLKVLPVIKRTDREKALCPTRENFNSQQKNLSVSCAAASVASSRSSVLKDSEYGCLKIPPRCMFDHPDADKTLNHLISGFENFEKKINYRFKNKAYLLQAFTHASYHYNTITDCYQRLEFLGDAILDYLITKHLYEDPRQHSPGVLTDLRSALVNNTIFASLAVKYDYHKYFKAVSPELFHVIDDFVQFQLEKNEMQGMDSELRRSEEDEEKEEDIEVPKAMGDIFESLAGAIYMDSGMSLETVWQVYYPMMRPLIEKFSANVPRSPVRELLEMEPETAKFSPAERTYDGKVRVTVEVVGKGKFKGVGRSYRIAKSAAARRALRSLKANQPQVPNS
* = called active by the depositor. The full list was thinned out, with hits kept by preference.

SMILES	Dicer inh
CC(C)c1ccc(Nc2cc(=O)[nH]n2C)cc1	-1.8
Cc1ccc(Nc2nc(C(F)(F)F)cs2)cc1	0.07
CCn1c[n+](CC(O)COc2cccc(OC)c2)c2ccccc21 (centres undefined)	0.05
O=C(Nc1cc(Cl)ccc1O)C1CC(c2cccc(Br)c2)=NO1 (centres undefined)	3*
CCOCCOC(=O)C1=C(C)NC2=C(C(=O)CC(c3cccs3)C2)C1c1cccc(O)c1 (centres undefined)	3.4*
COc1ccc(OC2C(=O)N(CCc3ccc(Cl)cc3)C2c2ccc3c(c2)OCO3)cc1 (centres undefined)	4.9*
CC(C)(C)C(=O)Oc1ccc2c(=O)c(Oc3ccccc3Br)coc2c1	-0.06
COc1ccc(O)c(C2=NN3C(C2)c2ccccc2OC3c2ccc(O)c(OC)c2)c1 (centres undefined)	2.6
COc1ccc(OC)c(C(=O)c2ccc(N)cc2)c1	1.9
COC(=O)C1=C(C)NC2=C(C(=O)CCC2)C1c1ccc(C)cc1 (centres undefined)	-0.25
CCCNS(=O)(=O)c1ccc(OC)c(-c2nnc3c4ccccc4c(C)nn23)c1	0.63
COC(=O)c1ccccc1NC(=S)Sc1ccc(Cl)cc1	-1.5
CN(C)CCCNc1ccc([N+](=O)[O-])c(N2CCOCC2)c1C#N	1.2
COc1cc(C2c3c(oc4ccc(F)cc4c3=O)C(=O)N2CC2CCCO2)ccc1O (centres undefined)	0.45
N#C/C(=C\c1c(Cl)cccc1Cl)S(=O)(=O)c1cccs1	-0.95
CC(C)c1ccc(NC(=O)CSc2ncc(-c3ccc(Cl)cc3)o2)cc1	-0.25
CC(C)Nc1nc2cc(Cl)ccc2s1	-0.57
CCOC(=O)c1c(Nc2c(C)cccc2C)sc(C(=O)c2ccc(Br)cc2)c1N	-1.2
CC1=C(C(=O)OCc2ccccc2)C(c2ccc(OCc3ccccc3)cc2)n2ncnc2N1 (centres undefined)	3.1*
CC1=C(C(=O)OCC2CCCO2)C(c2ccccc2F)C2=C(CC(C)(C)CC2=O)N1 (centres undefined)	4.7*
COc1ccc(C2C(C(=O)c3cccs3)=C(O)C(=O)N2c2nncs2)cc1 (centres undefined)	-1.2
Cc1cccc(C)c1NC(=S)N(CCC#N)C(C)C	0.95
O=C(Nc1ccccc1)N(Cc1ccccc1)c1cccc2ccccc12	-2.8
O=C(Cc1cccc(Cl)c1)c1ccc(O)cc1O	1.1
N[C@@H](Cc1ccc(O)c(O)c1)C(=O)O	5
SMILES	Dicer inh
Cc1ccccc1OC1C(=O)N(Cc2ccc3c(c2)OCO3)C1c1ccc2c(c1)OCO2 (centres undefined)	0.63
O=C1/C(=C/c2ccco2)COC/C1=C\c1ccco1	1.4
Cn1c2c(c(=O)[nH]c1=O)C(c1ccc(C(=O)O)cc1)C1=C(N2)c2ccccc2C1=O (centres undefined)	-1.2
Cc1ccc(C(=O)c2ccccc2C(=O)O)cc1C	0.06
CCc1ccn2cc(-c3ccc(C)cc3)nc2c1	1.6
O=C(NCc1ccccn1)C1c2ccccc2Oc2ccccc21	3.1*
CCCCNC(=O)NCCNc1ccc(C(F)(F)F)cn1	0.14
COc1ccccc1NC1=C(C(=O)c2ccccc2)N(C)S(=O)(=O)c2ccccc21	-0.03
CC(C)CCn1c(NCc2ccco2)nc2c1c(=O)[nH]c(=O)n2C	3.6*
Cc1ccc(C2CC(C(F)(F)F)n3nc(C(=O)N4CCN5CCCC5C4)c(Cl)c3N2)cc1 (centres undefined)	-1.7
CC(=O)CSc1nnc2sc3ccccc3n12	-0.21
N#Cc1c(-c2ccc(F)cc2)c2c([nH]c1=O)-c1ccccc1SC2	3.5*
COc1ccc(-c2cc3ncc(-c4ccc(OC)c(OC)c4)c(N)n3n2)cc1	-0.09
CSc1sc(-c2ccn[nH]2)c2c1C(=O)CC(C)(C)C2	-1.2
Cc1cccc2c(=O)c(C(=O)O)c[nH]c12	0.73
Nc1nc(SCc2nc(-c3ccc(Cl)cc3)no2)n[nH]1	-0.25
c1ccc(-c2ccc(-c3nc(-c4cccnc4)no3)cc2)cc1	3.2*
O=C1SC(Nc2cccc(Br)c2)C(=O)N1c1ccccc1 (centres undefined)	58
CSc1nc2ccccc2c(=O)n1CCc1ccccc1	-0.42
Cn1cc(Br)c(NC(=O)c2cc(C(F)(F)F)cc(C(F)(F)F)c2)n1	-0.35
CCOC(=O)c1ccc(NC(=S)NC(C)(C)CO)cc1	-1.5
CCOC(=O)c1c(NC(=O)c2cc3ccccc3c(=O)o2)sc2c1CCC(CC)C2 (centres undefined)	0.08
CS(=O)(=O)c1ccc2nc(NC(=O)Cc3ccc(Br)cc3)sc2c1	5.3*
CC(=O)Oc1ccc(C2C(C#N)=C(C)NC3=C2C(=O)CCC3)cc1 (centres undefined)	-0.67
CS(=O)(=O)c1scc(-c2ccc(Cl)cc2)c1C#N	-0.65
SMILES	Dicer inh
CN(C)Nc1ccc([N+](=O)[O-])c(NN(C)C)c1C#N	0.85
O=C(NCc1ccc2c(c1)OCO2)C1CC(c2cccc(Br)c2)=NO1 (centres undefined)	-0.75
Cc1nc(=O)c(-c2ccccc2)c(C)n1CCc1c[nH]c2ccccc12	-1.1
CC(=O)NS(=O)(=O)c1ccc(N=Cc2ccco2)cc1	-0.22
O=C1CC(c2ccccc2)Cc2c1cnc1[nH]n(-c3ccccc3)c(=O)c21 (centres undefined)	1.7
CCOc1ccc(C2C3=C(CC(C)(C)CC3=O)Nc3nc(-c4ccc(OC)cc4)nn32)cc1 (centres undefined)	0.71
CC(C)(C)C1CCc2oc3ccc(NS(=O)(=O)c4ccc(C(=O)O)cc4)cc3c2C1 (centres undefined)	4.2*
CCCCCC(=O)Nc1nc2ccccc2s1	-1.3
O=S(=O)(NCc1ccc(C(F)(F)F)cc1)c1cc(Br)c(Br)s1	-0.4
O=S(=O)(c1ccc(-c2cc(C(F)(F)F)on2)s1)N1CCC(O)CC1	-1.8
CCOc1cc(C2C3=C(CC(C)(C)CC3=O)Nc3[nH]n(-c4ccccc4)c(=O)c32)ccc1O (centres undefined)	-3.3
CC(=O)c1ccc(NC(=O)CSCC(=O)O)cc1	4.3*
CCOc1ccc(/C=C2\N=C(SC)SC2=O)cc1	0.72
Cc1nc2ccccc2n1CCOc1ccccc1Cl	-0.03
Fc1ccccc1CN1CCN(C2CCCC2)CC1	5.3*
NC(Cc1c[nH]c2ccccc12)C(=O)O (centres undefined)	2.3
Cc1ccc(S(=O)(=O)NCC(Sc2nnc3nc(C)cc(C)n23)c2ccccc2)cc1 (centres undefined)	3.5*
O=C(c1ccccc1)n1ccc(-c2cccs2)n1	-3.1
CN(C)c1ccc(NC(=O)c2cnccn2)cc1	2.8
CCCNc1nc2c(c(=O)[nH]c(=O)n2C)n1CCO	1.1
COc1ccc(Cc2nn3c(-c4ccccc4)nnc3s2)cc1	1.9
O=C1C2ON(c3ccccc3)C(c3ccco3)C2C(=O)N1c1ccc(Br)cc1 (centres undefined)	0.66
CN1C(=O)c2cccc3c(S(=O)(=O)Nc4ccc(C(=O)O)c(O)c4)ccc1c23	-1.7
CCOC(=O)C(NC(C)=O)(Nc1ccc(C(O)(C(=O)OCC)C(F)(F)F)cc1C)C(F)(F)F (centres undefined)	2.7
CN(C)/C=C/C(=C(/C#N)C(N)=O)c1ccc(Cl)cc1	-0.26
SMILES	Dicer inh
O=C1C2C3c4ccccc4C(c4ccccc43)C2C(=O)N1c1ccc(F)cc1 (centres undefined)	-0.84
CCC(Sc1nnc2c3ccccc3n(C)c2n1)C(=O)NC(C)c1ccccc1 (centres undefined)	1.1
CSc1ccc(C2Nc3ccccc3NC3=C2C(=O)CC(c2ccc4c(c2)OCO4)C3)cc1 (centres undefined)	4.6*
CCNC(=O)NNc1c(Cl)cccc1Cl	-0.28
CCCCN1C(=O)C(NC(C)=O)c2cc(Cl)ccc21 (centres undefined)	1.3
Cc1cc(C(=O)Nc2ccc(F)cc2)c(C)o1	-1.7

Source: PubChem
